Screening results (PubChem BioAssay)
An excerpt weighted towards active compounds, which were near 3.2% of everything screened.
rCAG binder – r(CAG) repeat RNA binding. TO-PRO-1 dye displacement fluorescence. inhibition, % at 3 µM. 370,000 tested, 1.3% active;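 active = inhibition above the plate cutoff, the mean of all test compounds on that plate plus 3 SD, cut at about 35% in these data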;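 also: higher means more dye released from RNA so lower well fluorescence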
MsrA inhibitor – bovine MsrA inhibition. purified bovine MsrA, absorbance read-out. inhibition, % at 15.5 µM. 360,000 tested, 0.75% active. AID 651718; in the data active = inhibition above about 4.5%
DAGLB inh – blocks human DAGLB lipase activity | 340,000 tested, 0.059% active | Q8NCG7 | HEK293T DAGLB membrane lysate, EnzChek fluorogenic substrate | inhibition, % at 5.17 µM; in the data active = inhibition above about 34%
MsrA act – activators of bovine methionine sulfoxide reductase A | purified bovine MsrA, absorbance read-out | activation, % at 10.6 µM | 360,000 tested, 0.3% active | AID 602163; in the data active = activation above about 7.5%
Pemphigus Ab inh – blocks pemphigus antibody binding to human desmoglein-3 | P32926 | DSG3-coupled beads, scFv-anti-DSG3-GFP binding, flow cytometry; active compounds read low | binding (percent of control), % at 10 µM | 310,000 tested, 0.48% active;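 active = binding more than 3 SD below its plate's average and above zero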;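 also: hits lower antibody fragment binding to DSG3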
NadD block – blocks S. aureus nicotinate mononucleotide adenylyltransferase; purified NadD enzyme, colorimetric absorbance read-out; inhibition, % at 20 µM; 360,000 tested, 0.78% active; in the data active = inhibition above about 26%
Numbers stand for hits.

O=C(Cn1cnc2c(cnn2-c2ccccc2)c1=O)N1CCN(c2ccc(F)cc2)CC1 was read as rCAG binder inactive, MsrA inhibitor inactive, DAGLB inh inactive, MsrA act inactive, Pemphigus Ab inh 86 and NadD block inactive.
For CN1C2CCCC1CC(NC(=O)c1nn(C)c3ccccc13)C2 (stereo not drawn) the results were rCAG binder inactive.
`Cc1ccc(N2CC(C(=O)Nc3ccc(N4CCOCC4)cc3)CC2=O)cc1C` (stereo not drawn) gave rCAG binder inactive, MsrA inhibitor inactive, DAGLB inh inactive, MsrA act inactive, Pemphigus Ab inh -0.9 and NadD block inactive.
`NC(Cc1ccc(Cl)cc1)c1csc(Nc2ccc(-c3ccccc3)nn2)n1` (stereo not drawn) gave rCAG binder inactive, MsrA inhibitor inactive, MsrA act inactive and NadD block inactive.
`CCCC1=NN2C(=N)/C(=C\c3cc(C)n(-c4cc(C)cc(C)c4)c3C)C(=O)N=C2S1` gave rCAG binder inactive, MsrA inhibitor inactive, DAGLB inh inactive, MsrA act inactive, Pemphigus Ab inh inactive and NadD block 37.4.
Screening Cc1cc(=O)n2[nH]cc(-c3ccccc3)c2n1 returned rCAG binder inactive, MsrA inhibitor inactive, DAGLB inh inactive, MsrA act inactive, Pemphigus Ab inh inactive and NadD block inactive.
Screening Cc1ccc(COc2ccsc2-c2n[nH]c(=S)n2C)cc1 returned rCAG binder inactive, MsrA inhibitor inactive, DAGLB inh inactive, MsrA act inactive, Pemphigus Ab inh inactive and NadD block inactive.
For Nc1c(S(=O)(=O)c2cccc(Cl)c2)c2nc3ccccc3nc2n1CCN1CCOCC1 the results were rCAG binder inactive, MsrA inhibitor inactive, DAGLB inh inactive, MsrA act inactive, Pemphigus Ab inh inactive and NadD block inactive.
O=S1(=O)c2c(NCc3ccco3)cccc2Oc2ccccc2CN1Cc1cn(Cc2ccc(F)cc2)nn1 was read as rCAG binder inactive.
CCOc1ccc(Cl)cc1-c1cc(C(=O)NCCOC)[nH]n1 was read as rCAG binder inactive, MsrA inhibitor inactive, MsrA act inactive and NadD block inactive.
COc1ccc(/C(O)=C2/C(=O)C(=O)N(CCCN(C)C)C2c2cccc(Cl)c2)cc1OC (stereo not drawn) was read as rCAG binder inactive, MsrA inhibitor 9.6, DAGLB inh inactive, MsrA act inactive, Pemphigus Ab inh inactive and NadD block inactive.
For O=C(Nc1ccc2c(c1)oc1ccccc12)c1ccncc1 the results were rCAG binder inactive, MsrA inhibitor inactive, DAGLB inh inactive, MsrA act inactive, Pemphigus Ab inh -8.2 and NadD block inactive.
Screening Cc1ccccc1NC(=O)Cn1nnc(-c2ccncc2)n1 returned rCAG binder inactive.
`COc1ccc(OC)c(/C=C2\N=C(c3ccccc3)OC2=O)c1` gave rCAG binder inactive, MsrA inhibitor inactive, DAGLB inh inactive, MsrA act inactive, Pemphigus Ab inh inactive and NadD block inactive.
For CCCCc1cc(=O)oc2cc(C)cc(OCC(=O)Nc3ccccn3)c12 the results were rCAG binder inactive, MsrA inhibitor inactive, DAGLB inh inactive, MsrA act inactive, Pemphigus Ab inh 3.8 and NadD block inactive.
`CC1(C(=O)NS(=O)(=O)Cc2ccccc2C(F)(F)F)CCN1C(=O)c1ccccc1` (stereo not drawn) gave rCAG binder inactive, MsrA inhibitor inactive, MsrA act inactive and NadD block inactive.
CC(=O)OC(C=C(C)C)C/C(C)=C/COc1c2ccoc2cc2oc(=O)ccc12 (stereo not drawn) was read as rCAG binder inactive, MsrA inhibitor 13, DAGLB inh inactive, MsrA act inactive, Pemphigus Ab inh inactive and NadD block inactive.
COc1ccc(CCCNC(=O)C2Cc3c(-c4ccccc4)ccnc3O2)cc1 (stereo not drawn) was read as rCAG binder inactive, MsrA inhibitor inactive, MsrA act inactive and NadD block inactive.
For CCc1ccc(N2C=C(C(=O)OC)C(c3cccc4ccccc34)C(C#N)=C2N)cc1 (stereo not drawn) the results were rCAG binder inactive and MsrA inhibitor inactive.
`CC(=O)c1cc(-c2cccc(Cl)c2O)c(=O)n2c1CCC2` gave rCAG binder inactive.
CCCCN1C=C(C(=O)OC)C(c2ccccc2C(F)(F)F)C(C(=O)OC)=C1 was read as rCAG binder inactive, MsrA inhibitor inactive, DAGLB inh inactive, MsrA act inactive, Pemphigus Ab inh -28 and NadD block inactive.
For COC(=O)c1sc2nc3c(cc2c1N)C(=O)CC(C)(C)C3 the results were rCAG binder inactive, MsrA inhibitor inactive, DAGLB inh inactive, MsrA act inactive, Pemphigus Ab inh 83 and NadD block inactive.
COc1ccc(C2=NS(=O)(=O)N(C)C(C(=O)NC3CCCCC3)=C2)cc1 was read as rCAG binder inactive, MsrA inhibitor inactive, DAGLB inh inactive, MsrA act inactive, Pemphigus Ab inh -19 and NadD block inactive.
Screening CC(C)c1ccc(S(=O)(=O)/N=C2/C=C(Sc3ncn[nH]3)C(=O)c3ccccc32)cc1 returned DAGLB inh inactive, MsrA act inactive and NadD block 83.
Screening COc1ccc(S[C@]2(C(=O)N(C)C)CC(=O)N(C(=O)/C=C/c3ccccc3)[C@@H]2c2ccc(OC)cc2)cc1 returned rCAG binder inactive.
O=C(CN(Cc1ccccc1)C(=O)CCC(=O)Nc1nccs1)NCC1CCCO1 (stereo not drawn) was read as rCAG binder inactive, MsrA inhibitor inactive, DAGLB inh inactive, MsrA act inactive, Pemphigus Ab inh 0.3 and NadD block inactive.
Screening O=C1OCCN1C(=O)[C@H]1[C@H](c2ccc([N+](=O)[O-])cc2)C(c2ccccc2)=NN1c1ccc(Br)cc1 returned rCAG binder inactive, MsrA inhibitor 4.8, DAGLB inh inactive, MsrA act inactive, Pemphigus Ab inh inactive and NadD block inactive.
For CC1(C(=O)NS(=O)(=O)c2ccc(Cl)s2)CCN1C(=O)CCc1ccccc1 (stereo not drawn) the results were rCAG binder inactive, MsrA inhibitor inactive, MsrA act inactive and NadD block inactive.
CCC(=O)c1cc2c(C)cc(=O)oc2c(C)c1O was read as rCAG binder inactive, MsrA inhibitor inactive, DAGLB inh inactive, MsrA act inactive, Pemphigus Ab inh 51 and NadD block inactive.
`CCOc1ccc(N(CC)S(=O)(=O)c2ccc3c(c2)n(C)c(=O)c(=O)n3C)cc1` gave rCAG binder inactive, MsrA inhibitor inactive, DAGLB inh inactive, MsrA act inactive, Pemphigus Ab inh -11 and NadD block inactive.
`CN(C)c1ccc(/C=N\NC(=O)c2csnn2)cc1` gave rCAG binder inactive, MsrA inhibitor 7.3, DAGLB inh inactive, MsrA act inactive and NadD block inactive.
For CCc1ccc2c(c1)C1(NN=C(c3cccc4ccccc34)S1)C(=O)N2 (stereo not drawn) the results were rCAG binder inactive, MsrA inhibitor inactive, DAGLB inh inactive, MsrA act inactive, Pemphigus Ab inh inactive and NadD block 34.5.
